A number with no mark means an inactive call. Activity calls are given as the source filed them. Calls come from the whole dose curve; as a rule, active = well fitted curve in the direction sought with a large enough effect in the repeat runs; inconclusive = weak or mixed curves; inactive = flat fitted curve, though single readings scatter.
assay: qHTS assay to test for compound auto fluorescence at 535 nm (green) in HEK293 cell free culture (AID 720682); conditions: cell-free medium, green autofluorescence 485/535 nm, stronger effect = higher value; series mostly up to 91.3 µM; activity change: at the top concentration
From the text: U.S. Tox21 Program National Center for Advancing Translational Sciences [NCATS] NIH Chemical Genomics Center [NCGC] U.S. Environmental Protection Agency [EPA] National Institutes of Environmental Health Sciences [NIEHS] National Toxicology Program [NTP] U.S. Food and Drug Administration [FDA] Tox21 Assay Overview: Compound auto fluorescence often interferes with screening of the compound library against various biological targets and signaling pathways. Some of these compounds may have fluorophoric properties. Such properties may interfere with the assay outputs resulting in false positives and/or negatives. To decrease such complications and ensure the compound activities are relevant in terms of biological response, the Tox21 10K compound library was screened for auto fluorescence. From the fluorophores used as reporter signals in our screening assays, the auto fluorescence equivalencies of compounds against three fluorophores have been evaluated: Triamterene, Fluorescein and Rose Bengal sodium for blue, green and red fluorescence, respectively. The fluorescence intensities were measured using Excitation/Emission wavelengths at 405/460nm, 485/535nm and 540/590nm for blue, green and red labels, respectively. This assay includes the green fluorescence data.
Tox21 Assay Protocol Summary: 5 uL of culture medium (DMEM containing 10% FBS) per well was dispensed into black wall/clear bottom 1536-well plates using a Multidrop Combi Dispenser (ThermoFisher Scientific, Waltham, MA). After 23 nL compound or DMSO vehicle was transferred into assay plate by a pintool work station (Kalypsys, San Diego, CA), fluorescence intensities in the assay plates were measured by an Envision (PerkinElmer, Shelton, CT) plate reader using three labels for measuring blue, green and red fluorescence at […] 460, 535 and 590nm respectively.
% is set by controls: 0 for no effect and ±100 for the full control effect.

In order of rising “activity change” value:
1. CC(=O)c1c(C)c([N+](=O)[O-])c(C(C)(C)C)c([N+](=O)[O-])c1C  -0.206%
2. C1=Cc2ccccc2C1  -0.135%
3. Cc1ncsc1CCO  -0.118%
4. COCCO  -0.0784%
5. N[C@H]1C(O)O[C@H](CO)[C@H](O)[C@@H]1O (stereo not given in full)  -0.0642%
6. O=C(O)C1CCC(C(=O)O)CC1 (stereo not given)  -0.0547%
7. O=[N+]([O-])c1cc[n+]([O-])cc1  -0.0388%
8. O=C(Cl)c1ccc([N+](=O)[O-])cc1  -0.0311%
9. CC(O)C1CCCCC1 (stereo not given)  -0.0234%
10. C=C(C)C(=O)OCCOc1ccccc1  -0.012%
11. CC(C)(C)c1cc(O)c(C(C)(C)C)cc1O  -0.0079%
12. CC(=O)/C(C)=C/C1C(C)=CCCC1(C)C (stereo not given)  -0.0045%
13. CC(C)(C)c1ccc(S)cc1  -0.0036%
14. C[Si](C)O[Si](C)(C)O[Si](C)(C)O[Si](C)C  0.0018%
15. CCCCC(CC)COCCCN (stereo not given)  0.0071%
16. COc1ccc(OC)c(OC)c1  0.0117%
17. COCCOCCOCCOCCOC  0.0139%
18. Oc1ccc2c(c1)OCO2  0.0228%
19. Cc1occc1S  0.0278%
20. O=C(O)c1cccc(N(Cc2cccnc2)c2ccc(OC(F)F)c(OC(F)F)c2)c1  0.0538%
21. COc1cc(C(C)(C)C)c(O)c(C(C)(C)C)c1  0.0618%
22. CC(=O)OCCc1ccccc1  0.0818%
23. CCCCCCCCCCCCCCC1CO1 (stereo not given)  0.102%
24. CCCCCCCCN(C)C  0.127%

In order of falling “activity change” value:
1. O=C1[C@H](CC[C@H](O)c2ccc(F)cc2)[C@@H](c2ccc(O)cc2)N1c1ccc(F)cc1  0.0444% [at 46 µM]
2. c1ccc(-c2nc[nH]c2-c2ccccc2)cc1  0.0331% [at 46 µM]
3. O=S1(=O)c2cccc3cccc(c23)N1CCCN1CCN(c2ccc(F)cc2)CC1  0.029% [at 46 µM]
4. Cc1ccc(O)c([C@H](CCN(C(C)C)C(C)C)c2ccccc2)c1  0.0224% [at 46 µM]
5. CCOC(=O)C1=C(C)NC(C)=C(C(=O)OC)C1c1cccc([N+](=O)[O-])c1 (stereo not given)  -0.0081% [at 46 µM]
6. CN1CCC[C@@H]1c1cccnc1  -0.0238% [at 46 µM]
7. CN(C(=O)CCCOc1ccc2[nH]c(=O)ccc2c1)C1CCCCC1  -0.025% [at 46 µM]
8. CN(C)C/C=C(/c1ccc(Br)cc1)c1cccnc1  -0.0273% [at 46 µM]
9. OC(CCN1CCCCC1)(c1ccccc1)C1CCCCC1 (stereo not given)  -0.0715% [at 46 µM]
10. CC(Cc1cccc(C(F)(F)F)c1)NCCOC(=O)c1ccccc1 (stereo not given)  -0.179% [at 46 µM]
11. CC(=O)O[C@@H]1C(=O)O[C@@H]2[C@H]1OC(=O)[C@@H]2OC(C)=O  -0.194% [at 46 µM]

In order of rising activity change:
1. CCCCc1cc2ccccc2c(OCCN(C)C)n1  -0.13% [at 18.6 µM]
2. O=C(O)[C@@H]1[C@H]2C[C@H]3c4[nH]c5ccccc5c4CCN3C[C@@H]2CC[C@@H]1O  -0.0263% [at 18.6 µM]
3. CCN(CC)CCc1nc(-c2ccccc2)no1  0.0186% [at 18.6 µM]

In the case of Nc1nc(N)c2nc(CNc3ccc(C(=O)N[C@@H](CCC(=O)O)C(=O)O)cc3)cnc2n1, the outcome is reported as “inactive”.

With CC(C)c1ccc2c(C(C)C)cc(C(C)C)c(S(=O)(=O)O)c2c1 the “activity change” value was -0.0774% [at 95.7 µM].

— PubChem BioAssay (Tox21)
